Assay results published in PubChem BioAssay (NCATS).
Results filed as inconclusive are left out. Activity calls are given as the source filed them. The call rests on the fitted dose curve; in most records, active means well fitted activation curve with a large enough effect; inconclusive means small, poorly fitted or top-dose-only effect; inactive means no such curve, though single readings can be large or run the other way.

biological target: Arylsulfatase A (Homo sapiens) (UniProt P15289); assay: qHTS screen for enhancers of Arylsulfatase A (ASA1): LOPAC Validation Assay (AID 720538); conditions: ASA enzyme activity, LOPAC qHTS enhancer assay; series mostly up to 57.5 µM
Sequence (P15289 whole entry, looked up): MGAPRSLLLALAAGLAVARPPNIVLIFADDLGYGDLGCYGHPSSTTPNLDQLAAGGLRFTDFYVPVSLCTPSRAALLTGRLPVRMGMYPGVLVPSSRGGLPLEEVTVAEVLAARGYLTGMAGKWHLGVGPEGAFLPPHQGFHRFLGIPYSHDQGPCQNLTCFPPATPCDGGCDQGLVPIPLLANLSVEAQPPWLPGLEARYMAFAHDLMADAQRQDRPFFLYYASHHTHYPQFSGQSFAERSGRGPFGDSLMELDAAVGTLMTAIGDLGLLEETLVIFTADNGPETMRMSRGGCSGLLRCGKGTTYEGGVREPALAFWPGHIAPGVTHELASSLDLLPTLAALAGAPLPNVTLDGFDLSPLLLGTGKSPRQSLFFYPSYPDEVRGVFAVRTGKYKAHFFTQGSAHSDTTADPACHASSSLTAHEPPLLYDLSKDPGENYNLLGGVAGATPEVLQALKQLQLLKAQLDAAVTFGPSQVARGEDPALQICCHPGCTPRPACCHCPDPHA
How it was run: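 SV40-transformed skin fibroblasts from an MLD patient (ASA-I179S) were treated with compounds for 48h at 37 degree C, then lysed with 0.5mM pNCS final substrate for 14h at room temperature; NaOH stop, fluorescence read (Ex=525 nm; Em=598 nm).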

Row | Compound | outcome
1 | Clc1ccc(Cn2c(CN3CCCC3)nc3ccccc32)cc1 | inactive; inhibitor; fitted 0.0054 uM
2 | O=C(O)CCc1nc(-c2ccccc2)c(-c2ccccc2)o1 | inactive
3 | C[N+](C)(C)CCCCCC[N+](C)(C)C | inactive
4 | Clc1ccc(C(c2ccc(Cl)cc2)n2cc[n+](CC(OCc3ccc(Cl)cc3Cl)c3ccc(Cl)cc3Cl)c2)cc1 (stereo not drawn) | inactive
5 | CCN(CC)CCNC(=O)c1ccc(N)cc1 | inactive
6 | O=C1NCC2(CCN(CCc3ccccc3)CC2)O1 | inactive
7 | CCN(CC)CCOC(=O)c1ccc(N)cc1 | inactive
8 | CC(C)NCC(O)COc1cccc2[nH]ccc12 (stereo not drawn) | inactive
9 | CCN(CC)C(=O)c1ccc(O)c(OC)c1 | inactive; inhibitor; fitted 6.012 uM
10 | O=C(NCCN1CCOCC1)c1ccc(Cl)cc1 | inactive
11 | CC1(C)CCC2=C(O1)c1ccccc1C(=O)C2=O | inactive
12 | NCCS | inactive
13 | CCN1CCC[C@H]1CNC(=O)c1cc(S(N)(=O)=O)ccc1OC | inactive
14 | COC(=O)[C@@H]1[C@H]2C[C@H]3c4[nH]c5ccccc5c4CCN3C[C@@H]2CC[C@@H]1O | inactive; inhibitor; fitted 2.3934 uM
15 | Cc1cccc(C)c1OCC(C)N (stereo not drawn) | inactive
16 | CCCCCN(C)CCC(O)(P(=O)(O)O)P(=O)(O)O | inactive
17 | NC(N)=Nc1nc(CSCC/C(N)=N/S(N)(=O)=O)cs1 | inactive
18 | COc1ccccc1N1CCN(CCCNc2cc(=O)n(C)c(=O)n2C)CC1 | inactive
